This is an account of results in PubChem BioAssay (NCATS).

Where “and” joins values, the source holds several entries; their conditions need not be identical. Equal values may be shown once. Records with an inconclusive call do not appear. Calls of active or inactive are those of the source. Unless noted, calls follow the shape of the dose curve; as a rule, active = well fitted curve in the direction sought with a large enough effect; inconclusive = small, poorly fitted or top-dose-only effect, or another doubt; inactive = no such curve, though single readings can be large; an effect the other way counts as inactive or inconclusive.

The nature of test [1]: qHTS profiling of the MIPE4 collection as inhibitors of Plasmodium falciparum (3D7) proliferation (AID 743344; call rule not given here;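 also: scaled between DMSO vehicle wells and 0.29 µM artemisinin as full inhibition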). Conditions: P. falciparum 3D7 in erythrocytes, SYBR Green DNA fluorescence, 72 h; at 28.5 µM unless noted. The procedure, abridged: (§1)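 Erythrocytes infected with P. falciparum (0.3% parasitemia, 2.5% hematocrit) incubated with compounds 72 h at 37 C, 5% CO2. Lysis with saponin/Triton buffer containing SYBR Green I, overnight at room temperature in the dark; DNA fluorescence (485/535 nm) normalised to 0.29 uM artemisinin and DMSO.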
In general terms: In qHTS, concentration-response curves come from the screen itself.

Test [2] is described as follows: qHTS profiling of the MIPE4 collection as inhibitors of Plasmodium falciparum (DD2) proliferation (AID 743345; call rule not given here). Conditions: P. falciparum Dd2 in erythrocytes, SYBR Green DNA, 72 h; at 28.5 µM unless noted. The procedure, abridged:
as §1

Test [3] is described as follows: qHTS profiling of the MIPE4 collection as inhibitors of Plasmodium falciparum (DD2) proliferation (Rep 2) (AID 743346; call rule not given here). Conditions: P. falciparum Dd2 in erythrocytes, SYBR Green DNA, 72 h; at 28.5 µM unless noted. The procedure, abridged:
as §1

A short description of test [4]: qHTS profiling of the MIPE4 collection as inhibitors of Plasmodium falciparum (HB3) proliferation (AID 743347; call rule not given here;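 also: plate controls were DMSO vehicle wells for no effect and artemisinin wells for full effect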). Conditions: P. falciparum HB3 in erythrocytes, SYBR Green DNA, 72 h; at 28.5 µM unless noted. The procedure, abridged: as §1
A short description of test [5]: High-throughput drug toxicity screening in the BPDCN cell line Gen2.2 (AID 1224824; call rule not given here;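 also: cells exposed to compounds for 48 h before reading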). Conditions: Gen2.2 BPDCN cells; at 45.8 µM (top of the series) unless noted. The procedure, abridged: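 Gen2.2, 500 cells/well, phenol red-free RPMI/10% FBS/Pen-Strep; 48 h cpd, 37 °C/5% CO2; CTG lum, 15 min RT. Norm: DMSO = 100%, bortezomib 9.2 uM final = 0%.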
Test [6] can be described thus: High-throughput drug toxicity screening in the BPDCN cell line Cal-1 (AID 1224825; call rule not given here). Conditions: Cal-1 BPDCN cell viability, qHTS; at 45.8 µM (top of the series) unless noted. The procedure, abridged:
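500 Cal-1 cells/well, RPMI + glutamine + 10% FBS (phenol red-free); cpd added by pin tool; 48 h, 37C, 5% CO2; CTG 15 min RT, lumi read. Normalised: DMSO 100%, bortezomib 9.2 uM 0%.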

A short description of test [7]: qHTS assay for measurement of the activity of small molecule inhibitors on Zika virus induced Caspase-3 activity in human iPSC derived neural progenitor cells (hNPCs) (AID 1224857). Also: % of control where 0% means no effect; nearly all actives have a fitted effect of over 65% in size. The procedure, abridged: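 Quantitative HTS format: human iPSC neural progenitors, 1 h compound pretreatment, ZIKV 2 FFU/cell for 6 h at 37 C. Percent inhibition derived from luminescent caspase-3/7 signal between uninfected and infected controls.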

A short description of test [8]: qHTS assay for measurement of the activity of small molecule inhibitors on Zika virus induced Caspase-3 activity in human astrocytoma cells (AID 1224859).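 Also: plate controls were ZIKV-infected untreated cells for no effect and uninfected cells for full effect.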 The procedure, abridged: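 Readout is luminescence from Caspase-Glo 3/7 added after a 6 h ZIKV infection (2 FFU/cell) of compound-pretreated (1 h) SNB-19 cells; data expressed as % inhibition versus uninfected and infected wells.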

A short description of test [9]: qHTS Screen of the MIPE 4.0 Collection Against Ewings Sarcoma (RDES) (AID 1259252). Also: nearly all actives have a fitted effect of over 35% in size. Also: potency is read from the fitted curve at half-maximal effect. In short, it runs like this: (§2)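 After a 4 h attachment period in RPMI/5% FBS, cells were pin-dosed with test compounds; DMSO served as negative and 9.2 uM bortezomib (final) as positive control. Luminescent CellTiter-Glo signal at 48 h defined viability.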
A short description of test [10]: qHTS Screen of the MIPE 4.0 Collection Against Ewings Sarcoma (TC71) (AID 1259253). Also: nearly all actives have a fitted effect of over 40% in size. Also: potency is read from the fitted curve at half-maximal effect. The procedure, abridged: as §2
A short description of test [11]: qHTS Screen of the MIPE 4.0 Collection Against Ewings Sarcoma (EW8) (AID 1259255). Also: nearly all actives have a fitted effect of over 35% in size. Also: potency is read from the fitted curve at half-maximal effect.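 As to viability: 100% = DMSO-treated cells and 0% = medium-only wells without cells.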 The procedure, abridged:
as §2

Test [12] can be described thus: qHTS Screen of the MIPE 4.0 Collection Against Ewings Sarcoma (TC32) (AID 1259256). Also: nearly all actives have a fitted effect of over 45% in size. Also: potency is read from the fitted curve at half-maximal effect. In short, it runs like this: as §2
Test [13] can be described thus: qHTS assay to identify small molecule inhibitors of chordoma cells - UCH-1 (AID 1259355). Also: % is scaled to controls: 0 for no effect and ±100 for the full control effect; nearly all actives have a fitted effect of over 55% in size. In short, it runs like this:
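Seed 800 cells per well; incubate overnight at 37 C, 5% CO2. Add test compounds (15 concentrations), then the auranofin–topoisomerase-agent combination. Incubate 48hr, add CellTiter-Glo, wait 30min, read luminescence.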

The nature of test [14]: qHTS assay to identify small molecule inhibitors of chordoma cells - UCH-2 (AID 1259356). Also: % is scaled to controls: 0 for no effect and ±100 for the full control effect.
Test [15] can be described thus: qHTS profiling for inhibitors of Plasmodium falciparum (3D7) proliferation (AID 743322; call rule not given here;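 also: infected erythrocytes exposed to compound for 72 h before lysis; 100% = DMSO vehicle wells and 0% = 0.29 µM artemisinin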). Conditions: P. falciparum 3D7 proliferation; at 28.7 µM (top of the series) unless noted. In short, it runs like this:
as §1

Test [16] can be described thus: qHTS profiling for inhibitors of Plasmodium falciparum (DD2) proliferation (AID 743323; call rule not given here). Conditions: lower = more inhibition; at 28.7 µM (top of the series) unless noted. The procedure, abridged: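 1536-well qHTS; infected RBCs 0.3% parasitemia/2.5% Hct final; cpd 72 h 37 C 5% CO2; lysis buffer + SYBR Green I, o/n RT dark; FI 485/535; norm. to 0.29 uM artemisinin and DMSO, plate-stack corrected.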

Test [17] can be described thus: qHTS profiling for inhibitors of Plasmodium falciparum (HB3) proliferation (AID 743324).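 Also: 100% = DMSO vehicle wells and 0% = artemisinin-treated control wells.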 Conditions: Plasmodium falciparum HB3 blood-stage proliferation; at 28.7 µM (top of the series) unless noted. The procedure, abridged: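 P. falciparum HB3 grown in erythrocytes (0.3% parasitemia, 2.5% hematocrit final) with compound for 72 h at 37 C, 5% CO2. Parasite DNA detected by SYBR Green after saponin/triton lysis overnight; normalized to 0.29 uM artemisinin and DMSO.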

In the case of `Cn1cnc([N+](=O)[O-])c1Sc1ncnc2nc[nH]c12`, the parasite growth, % of DMSO control in test [1] was determined as 47.3%. For the same compound, in test [2], the parasite growth remaining, % of DMSO control (lower = more inhibition) was 87.7%. Moreover, in test [3], the parasite growth, % of control (lower = inhibition) came out at 33.8%. This compound had a growth, % of control in test [4] of 45.9%. Besides, the cell viability, % of control (lower = more cytotoxic) in test [5] came out at 16.2%. Moreover, in [6], the viability (% of control) was determined as 93.1%. Also, the Potency entry in [7], in test [8] and in [13] was “inactive” in each case. Besides, the Potency in [9] is 2.64 µM (active); in [10], 1.18 µM (active); in [11], 4.69 µM (active); in test [12], 3.32 µM (active). In test [14], the call was inactive.

`CN1CCN(CCCN2c3ccccc3Sc3ccc(C(F)(F)F)cc32)CC1`: in test [1], the parasite growth, % of DMSO control worked out at 108%. Further, the parasite growth remaining, % of DMSO control (lower = more inhibition) in test [2] was determined as 97.5%. In test [3], the parasite growth, % of control (lower = inhibition) is 101%. The compound further showed a growth, % of control in test [4] of 83%. For the same compound, the cell viability, % of control (lower = more cytotoxic) in test [5] was found to be 55.3%. Moreover, the viability (% of control) in [6] amounted to 77.3%. The Potency result in [7], in test [8] and in test [13] was “inactive” each time. Moreover, the Potency is 10.5 µM (active) in [9], 10.5 µM (active) in [10], 23.5 µM (active) in test [11] and 14.8 µM (active) in test [12].

On to `c1ccc([C@H]2CN3CCSC3=N2)cc1`, for which the parasite growth, % of DMSO control in test [1] is 92.1%. In addition, in test [2], the parasite growth remaining, % of DMSO control (lower = more inhibition) came out at 98.3%. Further, the parasite growth, % of control (lower = inhibition) in test [3] was 63.1%. Further, the growth, % of control in test [4] is 95.1%. Moreover, in test [5], the cell viability, % of control (lower = more cytotoxic) is 200%. The viability (% of control) in test [6] worked out at 116%. Also, the Potency entry in [7], in test [8], in [9], in test [10], in test [11] and in [12] was “inactive” throughout. Besides, the Potency result in test [13] is “inactive”.

Turning to `O=C(O)COCCN1CCN(C(c2ccccc2)c2ccc(Cl)cc2)CC1` (configuration not stated), the parasite growth, % of DMSO control in test [1] came out at 82.3%. Moreover, in test [2], the parasite growth remaining, % of DMSO control (lower = more inhibition) worked out at 104%. Besides, the parasite growth, % of control (lower = inhibition) in test [3] was 72.8%. The same compound displayed a growth, % of control in test [4] of 91%. Also, the cell viability, % of control (lower = more cytotoxic) in [5] worked out at 178%. The viability (% of control) in test [6] came to 124%. In addition, the Potency result in [7], in test [8], in test [9], in [10], in test [11] and in test [12] was “inactive” each time. Also, the Potency result in [13] was “inactive”.

Take `O=C1CCc2cc(OCCCCc3nnnn3C3CCCCC3)ccc2N1`: the parasite growth, % of DMSO control in test [1] is 90.8%. Further, the parasite growth remaining, % of DMSO control (lower = more inhibition) in test [2] was 99.1%. Also, the parasite growth, % of control (lower = inhibition) in test [3] amounted to 115%. Further, in test [4], the growth, % of control is 104%. For the same compound, in test [5], the cell viability, % of control (lower = more cytotoxic) stood at 137%. The viability (% of control) in test [6] came out at 84.4%. Besides, the Potency result in test [7], in [8], in [9], in test [10], in [11] and in [12] was “inactive” each time. In addition, the Potency entry in test [13] is “inactive”.

`NCCc1ccc(O)c(O)c1` yielded a parasite growth, % of DMSO control in test [1] of 74.8%. In [2], the parasite growth remaining, % of DMSO control (lower = more inhibition) came out at 20.2%. In addition, the parasite growth, % of control (lower = inhibition) in test [3] is 39.7%. The same compound had a growth, % of control in test [4] of 53.9%. Further, the cell viability, % of control (lower = more cytotoxic) in test [5] was 14.2%. In addition, the viability (% of control) in test [6] worked out at 25%. Besides, the Potency result in test [7], in test [8], in test [9] and in test [13] was “inactive” each time. The figures for the Potency in [10], in test [11] and in [12] were 16.6 µM (active), 16.6 µM (active) and 1.66 µM (active), respectively.

For the compound `O=C(c1cc(Cc2n[nH]c(=O)c3ccccc23)ccc1F)N1CCN(C(=O)C2CC2)CC1`, the remaining parasite growth % (stronger effect = lower value) in [15] is 88.8% and 97.4%. Also, the activity, percent of control in test [16] was 97.9% and 99.7%. Also, the remaining proliferation (% of control), lower = more inhibition in test [17] is 57.9% and 59.4%. In addition, the parasite growth, % of DMSO control in [1] amounted to 23.5%. Also, the parasite growth remaining, % of DMSO control (lower = more inhibition) in test [2] is 92.7%. The parasite growth, % of control (lower = inhibition) in [3] was found to be 44.7%. Besides, the cell viability, % of control (lower = more cytotoxic) in [5] amounted to 71.5%. For the same compound, the viability (% of control) in test [6] is 45.4%. Besides, the Potency result in test [7] and in test [8] was “inactive” each time. The Potency in test [9] is 8.33 µM (active); in test [10], 10.5 µM (active); in test [12], 3.72 µM (active).

With `CS(=O)(=O)c1cccc(CNc2nc(Nc3ccc4c(c3)CCC(=O)N4)ncc2C(F)(F)F)c1`, the remaining parasite growth % (stronger effect = lower value) in [15] worked out at 106%. For the same compound, the activity, percent of control in test [16] was determined as 108%. Further, the remaining proliferation (% of control), lower = more inhibition in test [17] turned out to be 101%. The parasite growth, % of DMSO control in test [1] is 12.1%. In addition, the parasite growth remaining, % of DMSO control (lower = more inhibition) in test [2] was 14.8%. Besides, in test [3], the parasite growth, % of control (lower = inhibition) is 28.9%. This compound also displayed a growth, % of control in test [4] of 10.1%. In addition, in test [5], the cell viability, % of control (lower = more cytotoxic) amounted to 13.6%. Besides, in test [6], the viability (% of control) came to 7.96%. Also, the Potency result in test [7] and in test [8] was “inactive” each time. Also, the Potency in test [9] was 20.9 µM (active); in [10], 16.6 µM (active); in test [11], 13.2 µM (active); in test [12], 11.8 µM (active).
